Data on 51 compounds can be found in ChEMBL document CHEMBL3988442, “University of Dundee, Small-Polar-MMV Screening Library” (2021).

Test [1] addresses T1, Aspartate--tRNA(Asp/Asn) ligase (Mycobacterium tuberculosis (strain ATCC 25618 / H37Rv)) (UniProt P9WFW3).
T1 sequence (whole entry): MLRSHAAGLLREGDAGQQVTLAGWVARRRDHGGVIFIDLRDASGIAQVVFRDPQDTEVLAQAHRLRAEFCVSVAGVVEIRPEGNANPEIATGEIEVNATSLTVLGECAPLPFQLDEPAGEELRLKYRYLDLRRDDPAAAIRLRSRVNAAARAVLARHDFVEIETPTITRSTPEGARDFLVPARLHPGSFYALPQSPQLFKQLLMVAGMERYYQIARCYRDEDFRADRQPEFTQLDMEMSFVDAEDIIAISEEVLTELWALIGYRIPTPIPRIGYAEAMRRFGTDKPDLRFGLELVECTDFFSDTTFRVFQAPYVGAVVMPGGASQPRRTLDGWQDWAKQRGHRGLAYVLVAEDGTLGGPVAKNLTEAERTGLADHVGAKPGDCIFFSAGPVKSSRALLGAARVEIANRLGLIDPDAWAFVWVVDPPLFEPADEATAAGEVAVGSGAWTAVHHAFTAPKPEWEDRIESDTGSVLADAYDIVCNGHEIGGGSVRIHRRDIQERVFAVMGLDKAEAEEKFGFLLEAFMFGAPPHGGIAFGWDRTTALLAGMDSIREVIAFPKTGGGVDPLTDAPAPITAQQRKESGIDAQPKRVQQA
In words: Assay for Asp RNA synthetase-1 from Mycobacterium tuberculosis. Set-up: scale not given: direction of the effect not stated beside the values. Format: functional. Particulars: 30 µM.

Test [2] deals with Shiga toxin 2 (Escherichia coli O157:H7) (UniProt P09385+P09386). In words: E. coli 0.157:H7 Shiga Toxin SOP - stx2 screening assay. It counts as functional. Set-up: scale not given: direction of the effect not stated beside the values. The following applies: 30 µM.

In the case of `CC(=O)N1CCn2cc(CNC(=O)c3cccn3C)nc2C1`, the Percent Effect in test [1] was 1.43%; in test [2], -9.92%.
In the same order, the values of `Cn1cccc1C(=O)NCc1cnc2n1CCN(C(=O)N1CCCC1)C2` are -0.495% and -94.8%.
Consider `CS(=O)(=O)NC1CCCN(C(=O)NCc2cc[nH]n2)C1` (configuration not stated), for which the Percent Effect in test [1] is -0.0288%; in test [2], 2.05%.
For `CC(C)C1CN(C(=O)c2ccc(N3CCCC3)nc2)CCS1` (configuration not stated), the Percent Effect in test [1] was 12.9%; in test [2], -43%.
For the compound `O=C1CN(Cc2nnc(-c3ccc(Br)cc3)o2)CCN1`, the Percent Effect in test [1] is -0.167%; in test [2], -95.1%.
In the same order, the values of `Cc1ccc(-c2nc(CN3CCn4c(nnc4C4CC4)C3)cs2)o1` are -4.03% and -88.7%.
In the case of `CC(C)(C)c1n[nH]c(C2CN(C(=O)c3cc(Cl)c[nH]3)CCO2)n1` (configuration not stated), the Percent Effect in test [1] was -4.97%; in test [2] it was 0.626%.
The like results for `CCOc1ccc(C2CC(=O)Nc3c2c(=O)nc2sccn32)cc1` (configuration not stated) were, in that order, 0.813% and -16.9%.
In the same order, the values of `COCc1nn(C(C)C)c2c1CCN(Cc1ccc(C)s1)C2` are -3.6% and -26.4%.
In the same order, the values of `Cc1nccn1C1CCCN(C(=O)c2ccc(N(C)C)nc2)C1` (configuration not stated) are -1.91% and 26%.
Take `COCCn1nc(C(=O)N2CCCC2c2cccc(F)c2)ccc1=O` (configuration not stated): the Percent Effect in test [1] turned out to be 2.11%; in test [2] it was 1.07%.
In the same order, the values of `Cc1ncnc2c1CCN(Cc1cccs1)CC2` are 9.2% and -21.2%.
In the same order, the values of `Cc1noc(C(C)C)c1C(=O)NCC(c1cccc(F)c1)N(C)C` (configuration not stated) are -4.05% and 8.91%.
As for `CCN1C(=O)CCCC12CCCN(C(=O)c1cnccn1)C2` (configuration not stated), the Percent Effect was 0.865% in test [1] and -10.9% in test [2].
In the same order, the values of `Cc1cc(C)n(C2CN(CC(O)COc3ccc(F)cc3)C2)n1` (configuration not stated) are -0.121% and 19.1%.
As to `CC1c2ncc(COc3cccnc3)n2CCN1C(=O)Cc1ccco1` (configuration not stated), the Percent Effect in test [1] was -1.45%; in test [2], -2.51%.
The like results for `CC(N(C)Cc1nc2c(cnn2C)c(=O)[nH]1)C(C)(C)C` (configuration not stated) were, in that order, 5.45% and 28.9%.
The like results for `Cc1nc(N2CCCC2)nc2c1CN(C(=O)N1CCOCC1)CC2` were, in that order, 0.478% and -3.98%.
The like results for `Cc1noc(CN2Cc3ccccc3CC2c2nnc(C)o2)n1` (configuration not stated) were, in that order, -2.54% and -7.76%.
In the case of `Cn1c(C(F)(F)F)nn(CCNC(=O)CSCc2ccccc2)c1=O`, the Percent Effect in test [1] was -5.63%; in test [2] it was 4.5%.
In the same order, the values of `CC(=O)c1cc(CC(=O)NCc2c(F)cccc2F)cs1` are -0.993% and 4.94%.
The like results for `CC(C)N(C)Cc1nnc2n1CCN(Cc1ccncc1)CC2` were, in that order, 3.87% and 1.49%.
In the same order, the values of `c1ccc(Cn2ccnc2CN2CCCC2c2noc(C3CC3)n2)cc1` (configuration not stated) are 6.6% and -32.8%.
Consider `Cc1nc(C)c(CC(=O)Nc2nnc(C)s2)c(=O)[nH]1`, for which the Percent Effect is -2.12% in test [1] and 19% in test [2].
The like results for `Cc1cccc(-c2noc(CN3CCC(N4CCNC4=O)CC3)n2)c1` were, in that order, 0.152% and 11.2%.
Regarding `CCOc1cc(C(=O)N2CCCC(c3noc(C)n3)C2)ccn1` (configuration not stated), the Percent Effect in test [1] stood at 0.253%; in test [2], 28.1%.
The like results for `OCCn1cc(CN2CCN(CCOc3ccccc3)CC2)cn1` were, in that order, 0.728% and 13.3%.
The like results for `CC(=O)N1CCC(c2nccnc2Oc2ccccc2)CC1` were, in that order, -0.819% and -5.88%.
The like results for `Cc1cccc(C2(CNC(=O)CCNS(C)(=O)=O)CCCC2)c1` were, in that order, -6.94% and -8.2%.
Turning to `CC(C)Oc1ncnc2c1CCN(C(=O)c1cccn1C)CC2`, the Percent Effect in test [1] is -1.46%; in test [2], -10.4%.
In the same order, the values of `COc1ccnc(C(=O)N2CCCC(c3noc(C)n3)C2)c1` (configuration not stated) are 0.885% and 1.38%.
In the same order, the values of `CCC(=O)Nc1ccc2c(c1)CN(C(=O)c1ccco1)CC2` are -3.28% and -43.9%.
For `CN(C)C(=O)CN1CCC2(CCCN(Cc3cccn3C)C2)C1=O` (configuration not stated), the Percent Effect in test [1] was 2.49%; in test [2] it was -13.9%.
As to `Cc1cc(C)n(CC2CCCN2Cc2c(C)noc2C)n1` (configuration not stated), the Percent Effect in test [1] was -2.12%; in test [2], -12.7%.
In the same order, the values of `Cn1cc(CCNC(=O)NC2CCS(=O)(=O)C2)cn1` (configuration not stated) are 2.01% and -8.38%.
In the case of `CC(C)CN1CCN(C(=O)NCc2cccnc2-n2cccn2)CC1`, the Percent Effect in test [1] was -1.98%; in test [2], -22.5%.
Take `Cc1ncsc1C(=O)N(Cc1cccnc1)C1CC1`: the Percent Effect in test [1] is -0.522%; in test [2], 5.93%.
`CN(CC1COc2ccccc2O1)C(=O)NCCCn1cncn1` (configuration not stated): the figures for the Percent Effect in test [1] and in test [2] were 1.57% and 21.4%, respectively.
The like results for `Cn1ncc2c(=O)[nH]c(CN3CCCC3c3cccs3)nc21` (configuration not stated) were, in that order, -0.799% and 3.97%.
The like results for `COc1ccc(CCN2CCC(N3CCN(C)C3=O)CC2)cc1` were, in that order, -1.97% and 0.371%.
In the same order, the values of `CCOc1ncccc1NC(=O)c1cc2c(s1)CCC2` are -3.51% and 1.91%.
Take `CCC(C)c1noc(C2CCN(C(=O)c3cccnc3)CC2)n1` (configuration not stated): the results for the Percent Effect in test [1] and in test [2] were 17% and -27.8%, respectively.
The like results for `CCCC(=O)N1CCC(O)(Cn2c(CC)nc3ccccc3c2=O)CC1` were, in that order, 0.164% and 0.775%.
In the same order, the values of `N#Cc1cccnc1NCc1cccnc1N1CCC(C(N)=O)CC1` are 4.47% and -10.3%.
Regarding `Cc1cc(C)n(CC2CCCCN2CCCS(N)(=O)=O)n1` (configuration not stated), the Percent Effect in test [1] is -7.33%; in test [2] it was -48%.
As to `CC(Cn1cccn1)NC(=O)N1CCN(Cc2cccs2)CC1` (configuration not stated), the Percent Effect in test [1] was -5.57%; in test [2] it was -23.7%.
In the same order, the values of `CCc1ccccc1-n1cc(O)c(C(=O)N2CCCCC2)n1` are 1.02% and 31%.
With `COCC1CC2(CCN(C(=O)c3occc3C)CC2)CO1` (configuration not stated), the Percent Effect is 2.64% in test [1] and -0.429% in test [2].
In the same order, the values of `COc1ccc(C[C@H]2CN(C(=O)c3ccncc3)CC[C@@H]2OC)cc1` are 1.64% and -22.2%.
As to `COCC1CN(C(=O)COc2ccccc2)Cc2cn(C)nc21` (configuration not stated), the Percent Effect in test [1] came to 1.18%; in test [2], 0.0839%.
In the same order, the values of `CCn1ncc(NC(=O)c2cc(C3CC3)nc3c2c(C)nn3C)c1C` are -1.99% and -23%.
